# Results reported in the supplement of paper PMC6555819.
# System: RXRa homodimer (NR concentration 180 nM)
# Assay: PBM binding z-score (relative to random genomic background probes); higher = stronger binding; sequences stand for … in GC…GCGATTGACAGCGTAGAATGAAGG
# Outline: (§1)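 The probes on custom Agilent 4×180K protein-binding microarrays were double-stranded, with 34-nt variable regions bearing direct-repeat seeds, single-nucleotide variants, half-site ablations and random human genomic background sequences. Incubation lasted 1 h with ligand-free nuclear receptor dimers in PBS pH 7.4, 2% milk, 0.02% Triton X-100, 1 mM DTT, 0.2 mg/mL BSA and 0.4 mg/ml salmon testes DNA. Antibodies against each partner (one per run) detected bound dimers, and fluorescence scans were regression-normalized. Binding z-scores take the random background probes as reference.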
row,Sequence,PBM binding z-score
1,CCGACTGGGGCAAAGGCTACCATACTCAGTACGA,0.387
2,CGTCCAAAGTCATAGGAGGTCAGTGAAGACAGAT,1.96
3,TCTCGGAGGACACGGAGGTCAGAGCTTTCCAGAG,2.47
4,TCTCGGACGACACGAAAGGTCAGAGCTCGACATC,4.8
5,TCTTGTAGATCAAGCAGGTTCAGAAAGCCTGAGT,0.0665
6,ACTGACGGGTCAACGAGGTTATAGCACGCGTATA,5.11
7,TCGATTAGGTTAGGGGCATTCAGAATGGCGTCGA,0.857
8,TCGAGTAGGTTAGCAATGGGGCATTCAGCTTTCT,0.129
9,AATACAGGGTCAGTAGGCCAGAGTAGGTACGAAT,3.73
10,ATCGAAAGCTCGACGAGGTGAGTATACACCGTTT,0.189
11,TAGCCTAGGTGATGCGGGCCAGTATAGTGTCGGC,-0.304
12,CTCGAAAGGTCGGTTGAGATGAGTATACGGATAA,2.01
13,CCTAGTTGGTCCAGGTCACACACGCTATAGGTAC,2.64
14,CCTATTAGTTGACCATAATGGCAACCGAAGCTCG,0.421
15,TGAATGAGGTTATCAGATCAGGGAACGTTGCAAA,1.99
16,TCTATTAGTTGATTAGGGCTACCGAAACAGCGGA,0.363
17,AGACCAAGGTGATCGTGAGGTCGTTGATACTAAC,1.37
18,GCTAGCAGGCCATTTGGATCACTCAATGACGGGC,-0.0428

# System: THRa:RXRa (NR concentration 90 nM, RXRa partner concentration 90 nM)
# Assay: as above
# Outline: as §1
row,Sequence,PBM binding z-score
1,ATACCAAGGTGATAGTGAGGTCGTTGATACTAAC,3.3
2,ATCTCTAGGTACGACTCAGTTCAGTGAAGAACGC,0.879
3,TCAGACAGGTGAAGGTAATTCAGGTACGCAGTCG,1.81
4,ATATGTAGGTTACATCCGGGTCATACAGGCTATG,4.01
5,GCTAGTTGGTCAGGAAAAGGTCACACACCGGTCG,3.52
6,TCGAGTAGGCTAGTCGGGGCATTCAGCCAACATA,-0.266
7,ACTCGGAGGACAAAGTTCAGAGCTACGCCAGTGA,1.71
8,ACTAGTTGGTCAGCTGAGGTTACACACAATTCGG,3.86
9,TCATGTAGATCAAGCAGGTTAAGAAAGCCTGAGT,0.397
10,CCTACTGGGCCATCAGGTCAGTGATATCAACGTT,2.19
11,ATCTCTAGGTAACGTTCAGTGAAAGATCGATAGA,0.969
12,TCTAGCAGGCCAGAGGGTCACTCAGGAGGTACGG,1.74
13,ATCGAAAGGTCGAGGTGACTATAGAGAAAGGGAA,2.9
14,TCTATGAGTTGAAGGGCAACCGACGAGTCCGTTT,0.511
15,CCTACTGGGCCATTCGGAGGTCATTGATCATATG,2.83
16,CGAACTAGGCCATCCAGGACAGTGAATACATTGA,1.57
17,ATCTCTAGCTAAAGATAGTTCAGTGAATGCAAAT,0.114
18,TGAAAGAGGTTATAAGATCAGGGAACGTTGCAAA,0.935
19,CCTACTGGGCCTTTCAGAGGTCATTGATCATATG,3.04
20,GGAACGAGGGCAAGTTGATAACAGAGTTTGATGG,1.13

row,Sequence,PBM binding z-score
1,TCAGACAGGCGAAGGTAACTCAGGTACGCAGTCG,0.951
2,TCATATAGGTAAAAGCTGAAAGTCGGTGTGGTAA,-0.258
3,CCGACTGGGGCAAAGGCTACCATACTCAGTACGA,-0.182
4,CGTCCAAAGTCATAGGAGGTCAGTGAAGACAGAT,4.28
5,TCTCGGAGGACACGGAGGTCAGAGCTTTCCAGAG,3.34
6,TCTCGGACGACACGAAAGGTCAGAGCTCGACATC,2.77
7,TCTTGTAGATCAAGCAGGTTCAGAAAGCCTGAGT,0.613
8,ACTGACGGGTCAACGAGGTTATAGCACGCGTATA,3.63
9,TCGATTAGGTTAGGGGCATTCAGAATGGCGTCGA,1.33
10,TCGAGTAGGTTAGCAATGGGGCATTCAGCTTTCT,-0.27
11,AATACAGGGTCAGTAGGCCAGAGTAGGTACGAAT,2.38
12,ATCGAAAGCTCGACGAGGTGAGTATACACCGTTT,1.02
13,TAGCCTAGGTGATGCGGGCCAGTATAGTGTCGGC,-0.285
14,CTCGAAAGGTCGGTTGAGATGAGTATACGGATAA,1.72
15,CCTAGTTGGTCCAGGTCACACACGCTATAGGTAC,3.72
16,CCTATTAGTTGACCATAATGGCAACCGAAGCTCG,0.384
17,TGAATGAGGTTATCAGATCAGGGAACGTTGCAAA,2.02
18,TCTATTAGTTGATTAGGGCTACCGAAACAGCGGA,0.166
19,AGACCAAGGTGATCGTGAGGTCGTTGATACTAAC,3.4
20,GCTAGCAGGCCATTTGGATCACTCAATGACGGGC,-0.754
